According to PubChem BioAssay (NCI):
Compounds without any hit were thinned out: in the full panel of roughly 83,000, 20% have a hit.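 Each cell line was grown in a 96-well plate and treated with one concentration of compound for 48 hours. Values below 10 were considered active.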 Values without a mark were called inactive. Calls of active or inactive are those of the source.

These compounds were tested on HL-60(TB) leukemia (assay: NCI-60 one-dose screen, 48 h (100 = growth as untreated, 0 = no growth, -100 = all killed)). Details: 10 µM unless noted.

SMILES | growth
C#C[C@]1(O)CC[C@H]2[C@@H]3CC=C4c5sc(Nc6cc(C)cc(C)n6)nc5CC[C@]4(C)[C@H]3CC[C@@]21C | -16.4% (active)
COc1cc2oc(-c3cccc(C(=O)Nc4ccc(Cl)cc4)c3)cc(=O)c2c(OCC(=O)N[C@@H](Cc2ccccc2)C(=O)O)c1OC | 115%
Nc1cc(-c2c[nH]c3ccc(Br)cc23)nc2cc(-c3c[nH]c4ccccc34)nn12 | -15% (active)
CC1[C@H]2[C@H](C[C@H]3[C@@H]4CC=C5c6sc(Nc7cccc(Cl)n7)nc6CC[C@]5(C)[C@H]4CC[C@@]32C)O[C@]12CC[C@@H](C)CO2 (stereo not given in full) | 45.4%
O=C(N/N=C/c1ccc(B(O)O)o1)c1[nH]c2ccc(Br)cc2c1-c1ccccc1 | -29.3% (active)
Cc1ccc(-c2nc(Nc3ccccc3C(=O)O)c3ccccc3n2)cc1 | 17.8%
O=C(NC(=S)N1CCN(c2ncnc3c2cnn3-c2ccccc2)CC1)c1ccc(F)cc1 | 64.8%
CCCSc1nc(Nc2ccc(S(N)(=O)=O)cc2)c(C#N)c(-c2cc(OC)c(OC)c(OC)c2)n1 | -40.3% (active)
O=C(CSc1nnc(-c2ccc3nc(-c4ccccc4)[nH]c3c2)o1)Nc1ccc(Cl)cc1 | 46.7%
COc1ccc2oc(=O)c(-c3csc(N/N=C(\C)c4cc(OC)c(OC)c(OC)c4)n3)cc2c1 | 107%
CC(C)(C)c1cc(-c2cc(-c3ccccc3)[nH]c(=O)c2C#N)cc(C(C)(C)C)c1 | 82.3%
CN(C)c1nc(NCCNS(=O)(=O)c2ccc(C3=Nc4c(N)nc(N)nc4NC(c4ccc(Cl)cc4)C3)cc2)nc(N2CCOCC2)n1 (stereo not given) | 28.1%
COc1ccc(-c2nc(SCC(C)C)nc(NCCc3c[nH]c4ccccc34)c2C#N)cc1 | 63.2%
CN1CCN(C(=O)CCN(C(=O)Oc2cc3c(c4ccccc24)[C@H](CCl)CN3C(=O)c2cc3cc(OCCCN4CCC4)ccc3[nH]2)[C@H]2CCSSC2)CC1 | -56.7% (active)
CCC(C)(C)c1ccc(OCCCCN2CCN(c3ccncc3)CC2)cc1 | -57.7% (active)
Cc1noc2c(Cc3ccc([N+](=O)[O-])cc3)nn(CC(=O)N/N=C/c3ccc(Cl)cc3)c(=O)c12 | 87.5%
CCOc1ccc(/C=N/NC(=O)Cn2nc(Cc3ccccc3)c3onc(C)c3c2=O)cc1 | 89.7%
Cc1cc(C(NC(=O)CCCCCNc2cccc3c2C(=O)N(C2CCC(=O)CC2=O)C3=O)c2cccc(N(C)C)c2)c(O)c2ncccc12 (stereo not given) | -15.3% (active)
COc1ccc2nc(Nc3cccc(NC(=O)c4ccc(CN5CCN(C)CC5)c(C(F)(F)F)c4)c3)ccc2c1 | -47.8% (active)
COC1=C[C@]23CCC(=O)N2CCc2cc4c(cc2[C@@H]3[C@@H]1OC(=O)[C@H](C)O)OCO4 | -28.6% (active)

SMILES | growth
CCCCSc1nc(Nc2ccc(/C(C)=N/NC(N)=S)cc2)c(C#N)c(-c2ccc(F)cc2)n1 | 90.7%
CC(=O)c1cccc(NC(=O)CCC(=O)NS(=O)(=O)c2ccc(C)cc2)c1 | 107%
COc1c(F)ccc(C(=O)Nc2ccc3nc(NC(=O)C4CCCN(S(=O)(=O)c5ccc(C(F)(F)F)cc5)C4)sc3c2)c1F (stereo not given) | 101%
N#CCc1nnc(NC(=O)c2ccc(-n3c(=O)[nH]c4ccccc4c3=O)cc2)s1 | 86%
C#C[C@]1(O)CC[C@H]2[C@@H]3CC=C4c5sc(Nc6ccc(C(F)(F)F)cn6)nc5CC[C@]4(C)[C@H]3CC[C@@]21C | 1.27% (active)
c1ccc(-c2csc(Nc3cccc(Nc4nc(-c5ccccc5)cs4)c3)n2)cc1 | 65.9%
Oc1ccc(/C=C2\CCCc3cc4ccc(O)cc4[o+]c32)c(O)c1 | 33.4%
COc1ccc(-c2nc(SC(C)C)nc(NCCc3c[nH]c4ccccc34)c2C#N)cc1 | 31.6%
O=C1CCC(N2Cc3cc(NC(=O)COc4ccccc4)ccc3C2=O)C(=O)N1 (stereo not given) | 6.3% (active)
CN1C(=O)/C(=C/c2nccs2)SC1=S | 89%
O=C(CNc1nc(-c2ccccc2)cs1)Nc1ccc([N+](=O)[O-])cc1 | 5.69% (active)
COCOc1ccc2c(=O)c(C)c(C(=O)N[C@@H](Cc3ccccc3)C(O)C(=O)NCCc3ccc(OC)cc3)oc2c1 (stereo not given in full) | 102%
O=c1c2ccccc2nc(COc2ccccc2)n1/N=C/c1ccc(N2CCCC2)cc1 | 101%
Cc1ccc(S(=O)(=O)c2nc(S(=O)(=O)c3ccc(C)cc3)c(Cl)s2)cc1 | 15.9%
CC(=O)NS(=O)(=O)c1ccc(NC(=O)CSC2=NC(c3ccccc3)C(C(C)=O)=C(C)N2)cc1 (stereo not given) | 97.4%
CCOC(=O)/C=C/c1cccc2c1C(=O)NC(C)(c1cc3cc(Br)ccc3oc1=O)N2 (stereo not given) | 27.3%
CC(=O)Nc1cccc(-c2nc3cc(-c4ccc(O)cc4)ccc3n2C)c1 | 20.7%
O=C(CSc1nnc(-c2ccc(-c3nc4ccccc4[nH]3)cc2)o1)Nc1ccccc1 | 53.5%
O=C(N1c2ccccc2Sc2ccccc21)n1ccc2cccnc21 | 25.2%
COc1ccc(-c2ccnc(SCc3cc4cc(Cl)ccc4[nH]c3=O)n2)cc1 | 120%
